Measurements from PubChem BioAssay AID2242 (National Center for Advancing Translational Sciences (NCATS), 2010).
Among all 200,000 compounds or so, about 720 (0.36%) were called active. About 8% were inconclusive and are not listed. Calls come from the whole dose curve; as a rule, active = well fitted activation curve with a large enough effect; inconclusive = small, poorly fitted or top-dose-only effect, or effect the other way, or another doubt; inactive = flat fitted curve, though single readings scatter. Some of the results follow.

Biological target: Lysosomal alpha-glucosidase (Homo sapiens) (UniProt P10253)
Assay: qHTS Assay for Activators of Human alpha-Glucosidase as a Potential Chaperone Treatment of Pompe Disease; note: nearly all actives have a fitted effect of over 80% in size
Conditions: purified enzyme, 4-MU-alpha-glucoside fluorescence, 20 min; series mostly up to 76.9 µM
How it was run: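 Compounds titrated up to 77 uM against 4 nM enzyme and 400 uM methylumbelliferyl substrate at room temperature, 20 min, pH 5.0. Basic stop, then 4-methylumbelliferone fluorescence (365/440 nm) normalized to no-enzyme and enzyme controls; Hill-equation AC50.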
Potency is the fitted concentration of half-maximal effect.

Potency, active:
Cn1c(C(=O)NCc2ccccn2)cc2c(=O)n3ccccc3nc21 28.2 µM, CC(=O)c1ccc(-c2cccs2)s1 35.5 µM, COCCNC(=O)c1c(N)n(-c2ccccc2)c2nc3ccccc3nc12 39.8 µM, N=c1oc2ccc3ccccc3c2cc1-c1nnc2n1CCCCC2 35.5 µM, CCOCCCn1c(=NC(C)=O)c(C#N)cc2c(=O)n3ccccc3nc21 31.6 µM, COc1ccccc1-c1cc(C(F)(F)F)c(C#N)c(=O)[nH]1 39.8 µM, COCCNc1cc(C)c(C#N)c2nc3ccccc3n12 35.5 µM, Nc1ccc2nc(-c3ccccc3)sc2c1 35.5 µM, CN1C(=O)c2ccccc2N(C)C1c1ccccc1Cl (centres undefined) 39.8 µM, CCN1C=C(C(=O)OC)C(c2cccc(C)c2)C(C(=O)OC)=C1 35.5 µM, CC(=O)Nc1ccc(S(=O)(=O)NCC(=O)OCc2cc(=O)oc3ccc4ccccc4c23)cc1 35.5 µM, CCCCCn1c(-c2ccco2)nc2nc3ccccc3nc21 39.8 µM, CCC(=O)Oc1ccc2c(c1)OC1(OC(C)=O)OC(C)CC1=C2C (centres undefined) 5.62 µM, CCC(=O)Oc1ccc2c(C)c(Cl)c(=O)oc2c1 35.5 µM, COC(=O)c1c(N)n(-c2ccc(NC(C)=O)cc2)c2nc3ccccc3nc12 28.2 µM, COc1ccccc1C1CC(c2ccco2)=NN1c1ccccc1 (centres undefined) 31.6 µM, CCn1cc(C2C(C(=O)Nc3ccc(Br)cn3)=C(C)NC3=C2C(=O)CCC3)c(C)n1 (centres undefined) 31.6 µM, CCCCCn1c(=O)[nH]c2cc(C(=O)O)ccc2c1=O 35.5 µM, O=C(O)c1cc2c(s1)-c1ccccc1OC2 31.6 µM, COC(=O)C1=CN(C2CC2)C=C(C(=O)OC)C1c1ccccc1OC 35.5 µM, COC(=O)C1=CNC=C(C(=O)OC)C1c1cccc(OC)c1 31.6 µM, O=C(Oc1ccc2c3c(c(=O)oc2c1)CCCC3)c1cccs1 35.5 µM, C=CCn1c(N)c(C(=O)OC(C)(C)C)c2nc3ccccc3nc21 35.5 µM, Cc1cc(-c2nc3cccnc3s2)ccc1NS(=O)(=O)c1ccc2c(c1)OCCO2 35.5 µM, CCOc1ccc2nc(N3CCOCC3)nc(C)c2c1 39.8 µM, O=C(CN1C(=O)/C(=C\c2cccc(Cl)c2)Oc2ccccc21)N1CCN(c2ccccn2)CC1 3.98 µM, COC(=O)c1cc2c(=O)n3ccccc3nc2n(C)c1=N 25.1 µM, CCOCCCn1c(=NC(C)=O)c(C(=O)OCC)cc2c(=O)n3ccccc3nc21 39.8 µM, N#Cc1c(-c2ccco2)cc(-c2cccnc2)nc1N 28.2 µM, CN1c2ccccc2-c2nc3ccccc3n2C1c1ccco1 (centres undefined) 39.8 µM, Cc1cc(C(F)(F)F)c(C#N)c(=O)[nH]1 31.6 µM, CC(C)CN(Cc1c(O)ccc2c3c(c(=O)oc12)CCC3)CC(C)C 31.6 µM, CC(=O)Nc1ccc(C2=NN(c3ccccc3)C(c3cccs3)C2)cc1 (centres undefined) 28.2 µM, CC(C)n1c(=NC(=O)c2ccco2)c(C#N)cc2c(=O)n3ccccc3cc21 31.6 µM, CCN1CCN(C(c2cc3cc4c(cc3[nH]c2=O)OCO4)c2nnnn2C(C)(C)CC)CC1 (centres undefined) 39.8 µM, O=c1c2ccccc2[nH]c2ccccc12 39.8 µM, COC(=O)C1=CNC=C(C(=O)OC)C1c1ccc(Cl)cc1 35.5 µM, CCOC(=O)CCc1c(C)c(C#N)c2[nH]c3ccccc3n2c1=O 31.6 µM, O=C(O)c1cc(-c2ccccc2)nc2nc(N3CCCCC3)sc12 28.2 µM, Cc1cc(C)[n+](-c2ccc(C(C)C)cc2)c2[nH]c(=O)[nH]c(=O)c12 35.5 µM, Cc1ccc(C2OC34CCCCCC3C(C#N)(C(=N)O4)C2(C#N)C#N)cc1 (centres undefined) 31.6 µM, CSc1nnc(-c2cccn(Cc3cccc(Cl)c3)c2=O)o1 28.2 µM, CCCc1cc(=O)oc2c(CN3CCOCC3)c(O)ccc12 31.6 µM, Cc1ccc(N2N=C(c3ccc(F)cc3)CC2c2ccco2)cc1 (centres undefined) 28.2 µM, O=C(c1cc2c(=O)n3ccccc3nc2s1)N1CCc2ccccc2C1 44.7 µM, CN(C)CCCNS(=O)(=O)c1ccc(N2CCC(c3ccc(Cl)cc3)=N2)cc1 35.5 µM, Cc1cc(-n2c(=O)c(C#N)cc3c(=O)n4ccccc4nc32)no1 35.5 µM, CCOP(=O)(OCC)c1nc(/C=C/c2ccccc2)oc1NCc1ccccc1 35.5 µM, CC(=O)Oc1cc2oc(=O)cc(C)c2cc1OC(C)=O 31.6 µM, Cc1ccc(-c2cc(-c3ccccc3)c(C#N)c(N)n2)o1 35.5 µM, COc1cc(C(=O)Nc2sc3c(c2C(=O)NCc2ccco2)CCCC3)cc(OC)c1OC 28.2 µM, CCOC(=O)c1c(N)n(CC(C)NC(=O)C2CC2)c2nc3ccccc3nc12 (centres undefined) 35.5 µM, c1ccc(Cn2c(-c3ccco3)nc3nc4ccccc4nc32)cc1 35.5 µM, Cc1cccc(N=c2oc3cc(O)ccc3cc2C(N)=O)c1 35.5 µM, Cc1cc(C)[n+](-c2ccc(F)cc2)c2[nH]c(=O)[nH]c(=O)c12 35.5 µM, COCCN(CCOC)Cc1c(O)ccc2c3c(c(=O)oc12)CCC3 35.5 µM, Cc1ccc2nc(-c3ccc(NS(=O)(=O)c4ccc(F)cc4)cc3)sc2c1 35.5 µM, CN(C)S(=O)(=O)c1cccc(-c2cn3cccnc3n2)c1 39.8 µM, Cc1ccccc1-n1c(=O)c(C#N)cc2c(=O)n3ccccc3nc21 35.5 µM, COc1ccc2cc3cc(C(=O)NCCN4CCc5ccccc5C4)oc3nc2c1 35.5 µM, Cc1cc(C)c2c(n1)nn1c(NCCCN(C)C)cc(C)nc21 39.8 µM, COC(=O)c1cc2c(s1)-c1ccccc1OC2 35.5 µM, COc1cccc(-c2ccc(C#N)c(=O)[nH]2)c1 39.8 µM, Nc1nc(N)c2nc(-c3ccccc3)c(N)nc2n1 39.8 µM, CN(C)c1c2ccccc2nc2c(F)c(F)c(F)c(F)c12 39.8 µM, COCCNC(=O)c1c(N)n(CCCn2ccnc2)c2nc3ccccc3nc12 35.5 µM, CCC(NC(=O)OC(C)(C)C)C(=O)Oc1ccc2c3c(c(=O)oc2c1)CCC3 (centres undefined) 35.5 µM, COC(=O)C1=CN(Cc2cccs2)C=C(C(=O)OC)C1c1cccc(Cl)c1 35.5 µM, N#Cc1c(-c2ccccc2F)cc(-c2cccnc2)nc1N 35.5 µM, CCOC(=O)C1=CN(CC2CCCO2)C=C(C(=O)OCC)C1c1ccccc1C(F)(F)F (centres undefined) 35.5 µM, CC(=O)Nc1nc2n(n1)C(c1ccc(Cl)cc1)C=C(C)N2 (centres undefined) 35.5 µM, O=C(NC1CC1)c1cc2c(s1)-c1ccccc1OC2 35.5 µM, CCc1cc2c(CN3CCN(C)CC3)cc(=O)oc2cc1O 35.5 µM, COc1ccccc1N=c1oc2cc(O)ccc2cc1C(N)=O 28.2 µM, Cc1ccc2cc3c(nc2c1)N(c1ccccc1)CC3 22.4 µM, CC(C)OC(=O)c1c(N)n(CCCN2CCOCC2)c2nc3ccccc3nc12 39.8 µM, Cc1ccc(-c2nn(-c3ccccc3)cc2/C=C/C(=O)Nc2nccs2)cc1 35.5 µM, Cc1cc(=O)oc2c(CN(C)Cc3ccccc3)c(O)ccc12 35.5 µM, Cc1c(CCC(=O)O)c(=O)n2c([nH]c3ccccc32)c1C#N 35.5 µM, Nc1c(C(=O)NCCN2CCOCC2)c2nc3ccccc3nc2n1-c1ccccc1 35.5 µM, CCc1c(C)c2cc(Cl)c(O)c(CN(CC)CC)c2oc1=O 35.5 µM, CN(C)c1oc(/C=C/c2ccccc2)nc1C#N 31.6 µM, Cc1cccn2c(=O)c3cc(C#N)c(=O)n(CC4CCCO4)c3nc12 (centres undefined) 10 µM, OCCN(CCO)c1ccc2ccccc2c1 35.5 µM, COC(=O)Cc1c(C)c2cc(Cl)c(OC(=O)c3ccco3)cc2oc1=O 28.2 µM, C=CCNc1nc(N)c(C(=C(C#N)C#N)c2ccccc2)s1 35.5 µM, COC(=O)c1ccccc1NC(=O)/C=C/c1cc(OC)c(OC)c(OC)c1 35.5 µM, CCOC(=O)c1cc2c(=O)n3ccccc3nc2n(CCOC)c1=NC(=O)C(C)(C)C 35.5 µM, COCCCn1c(CCC(=O)O)ccc1-c1ccc(F)cc1 22.4 µM, CCCCNC(=O)CCC(=O)Nc1ccc2nc(N3CCCCC3)cc(C)c2c1 25.1 µM, CCOC(=O)c1cnc2c(-c3ccc(F)cc3)cnn2c1C(F)(F)F 31.6 µM, CCN(CC)CCNC(=O)c1ccc2c(=O)n(CCc3ccccc3)c(=O)[nH]c2c1 35.5 µM, Cc1ccc2sc(-c3ccc(NC(=O)/C=C\C(=O)O)cc3)nc2c1 39.8 µM, c1coc(-c2nc3nc4ccccc4nc3n2CC2CCCO2)c1 (centres undefined) 25.1 µM, CCCc1cc(=O)oc2c(C)c(O)c(CN3CCCCC3)cc12 17.8 µM, COCCn1cc(C(=O)N2CCN(C)CC2)c2c3ccccc3n(C)c2c1=O 35.5 µM, CCOC(=O)c1cc2c(=O)n3ccccc3nc2n(CCCOC)c1=NC(=O)c1cccnc1 35.5 µM, CCN1CCCC1CNC(=O)c1ccc2c(=O)n(CCOC)c(=O)[nH]c2c1 (centres undefined) 31.6 µM, COc1ccc(-n2c(N)c(C(=O)NCC3CCCO3)c3nc4ccccc4nc32)c(OC)c1 (centres undefined) 31.6 µM
